Where two headings read alike, the source gives them in different places.

The source of these data is article PMC7822874, “Chemoprotective antimalarials identified through quantitative high-throughput screening of Plasmodium blood and liver stage parasites” (Scientific Reports, 2021).

For the test, the system named is P. berghei-ANKA-GFP-LucCON liver stage parasites in HepG2-A16-CD81EGFP cells. Particulars: 48 h.

For the compound `COC(=O)C1=C(C)NC(C)=C(C(=O)OCCCN2CCC(c3ccccc3)(c3ccccc3)CC2)C1c1cccc([N+](=O)[O-])c1` (stereo not shown) [NCGC00163135], the “% viability” value runs as follows: (1 µM) 0.1886; (3 µM) 0.1117.
`COc1ccc(-c2c[n+](CC(=O)c3cccs3)c3n2CCC3)cc1` [MLS000333575]: the “% viability” value by setting is: (1 µM) 1.153; (3 µM) 0.8461.
